Measurements: ChEMBL document CHEMBL4296182, “CO-ADD screening of NIH NCI Diversity Set V”
For part of these data: Potency and affinity values are given separately.

Experiments:
Staphylococcus aureus = assay: Antibacterial activity against Staphylococcus aureus MRSA ATCC 43300 (CO-ADD:GP_020); MIC in CAMBH media using NBS plates, by Resazurin F(560/590); assay type: functional; conditions: Concentration 20 uM, ASSAY_TEST Inhibition of Bacterial Growth, detection method Resazurin, Fluorescence (ex560/em590), MEDIA CAMHB, plate type 384well, CORNING #3640, time 18 hr
Acinetobacter baumannii = assay: Antibacterial activity against Acinetobacter baumannii ATCC 19606 (CO-ADD:GN_034); MIC in CAMBH media using NBS plates, by Resazurin F(560/590); assay type: functional; conditions: Concentration 20 uM, ASSAY_TEST Inhibition of Bacterial Growth, detection method Resazurin, Fluorescence (ex560/em590), MEDIA CAMHB, plate type 384well, CORNING #3640, time 18 hr
Escherichia coli = assay: Antibacterial activity against Escherichia coli ATCC 25922 (CO-ADD:GN_001); MIC in CAMBH media using NBS plates, by Resazurin F(560/590); assay type: functional; conditions: Concentration 20 uM, ASSAY_TEST Inhibition of Bacterial Growth, detection method Resazurin, Fluorescence (ex560/em590), MEDIA CAMHB, plate type 384well, CORNING #3640, time 18 hr
Klebsiella pneumoniae = conditions: Concentration 20 uM; ASSAY_TEST Inhibition of Bacterial Growth; detection method Absorption (OD600); MEDIA CAMHB; plate type 384well; NBS; CORNING #3640; time 18 hr
Candida albicans = conditions: 20 µM
Cryptococcus neoformans = conditions: Concentration 20 uM; ASSAY_TEST Inhibition of Fungal Growth; detection method Resazurin; Absorption (OD600-OD570); plate type 384well; NBS; CORNING #3640

Structure (SMILES)	Inhibition (Staphylococcus aureus) [%]	Inhibition (Acinetobacter baumannii) [%]	Inhibition (Escherichia coli) [%]	Inhibition (Klebsiella pneumoniae) [%]	Inhibition (Candida albicans) [%]	Inhibition (Cryptococcus neoformans) [%]
O=C1Cc2cccc(O)c(=O)c2C(=O)O1	18.22	9.21	9.09	8.59	1.02	-4.33
O=C(/C=C/c1ccccc1Cl)c1ccc(O)cc1	3.85	0.76	-16.06	19.85	14.7	8.89
N#Cc1cc(-c2ccccc2)[nH]c1-c1nccc2ccccc12	-0.89	-11.99	7.81	10.89	17.5	-6.55
CCCCSc1nc(O)cc(C(=O)O)n1	3.28	-12.23	5.2	7.02	2.48	-8.23
Cn1c([N+](=O)[O-])cnc1N1CCN(c2nncs2)C1=O	0.67	-10.23	2.52	15.88	1.82	-10.17
CC1(C)OC2CC(=O)OCC23C1CC(=O)C1(C)C3CCC2(C)C(c3ccoc3)OC(=O)C3OC321 (configuration not stated)	21.22	-6.97	8.41	8.88	0.13	-7.86
O=C1C2CC3N1CCC31c3ccccc3-n3c1c2ccc3=O (configuration not stated)	27.56	-3.15	6.22	13.77	5.53	-4.11
Cc1cc2c(c(C#N)c1C)NC=NC2C (configuration not stated)	11.79	-0.59	15.46	8.12	-2.89	-13.76
S=c1c2nc[nH]c2ncn1CCSC1=NC=NC2=NC=NC21 (configuration not stated)	4.54	-14.19	7.44	7.27	5.38	-9.8
CC(C)(c1cc(Cl)c(O)c(CN2CCOCC2)c1)c1cc(Cl)c(O)c(CN2CCOCC2)c1	-6.13	0.12	12.95	0.6	-1.62	-0.13
O=C(O)/C=C\C(=O)Nc1ccc(-c2ccccc2)cc1	-11.84	13.91	-6.62	15.61	23	-5.96
Nc1ccc(NC(=O)Nc2ccc(N)cc2)cc1	-0.09	-11.79	5.61	0.94	-2.34	-9.22
COc1cccc(OCC(O)CN2CCN(c3ccc(Cl)cc3)CC2)c1 (configuration not stated)	13.17	4.14	2.15	0.79	0.05	-12.54
CCCCCCCC1(C)NC(=O)NC1=O (configuration not stated)	7.54	3.29	6.05	5.77	0.59	-12.36
O=C(/C=C/C(=O)N1CCc2ccccc2C1)N1CCc2ccccc2C1	0.65	-9.4	-3.52	3.56	7.97	-10.59
FC(F)(F)c1cccc(-c2nc3nc(Cl)c(Cl)nc3[nH]2)c1	-14.72	9.89	3.39	6.13	4.41	33.54
COc1ccc(N/C=C2\C(=O)CCc3c2oc2cc(Cl)c(O)c(Cl)c32)cc1	7.05	-14.01	13.43	4.7	3.38	-7.04
Nc1cnc(Nc2ccc(Br)cc2)nc1N.O=S(=O)(O)O	3.44	7.82	-16.03	6.45	3.46	6.23
O=C(Nc1ccc(Cl)cc1)Nc1cccc2nsnc12	6.14	9.14	-11.2	5.1	11.3	-2.68
CN(C)S(=O)(=O)Nc1cccc(Br)c1	1.46	-10.63	3.48	2.53	4.88	43.58
CCCSc1nc2c(c(=O)n(C)c(=O)n2C)n1C	3.15	-8.65	0.8	7.42	2.63	-7.02
CCC(C)N=C(S)Nc1ccccc1 (configuration not stated)	-4.21	6.89	4.84	5.07	5.4	-3.02
